This is an account of results in PubChem BioAssay.

Experiment [1] is described as follows: inhibitors of TNFa-induced NFkB p65 translocation, primary screen, imaging, HUVEC, MLSMR starter and 10KST1 sets (AID 438;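 active = inhibition above 20% together with a positive visual image hit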;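 note: compound added about 3h40 before a 20 min TNFalpha stimulation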;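 for inhibition: signal is the nuclear over cytoplasmic p65 intensity ratio per well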). Particulars: HUVEC TNFa-induced p65 nuclear translocation; cell count: measured here: nuclei count (cytotoxicity indicator), at 2.08 µM; inhibition: at 2 µM, stronger effect = higher value, 0% TNFa-plus-vehicle, 100% no-TNFa wells.
A short description of experiment [2]: inhibitors of mutant huntingtin aggregation, primary screen, imaging, exon1htt(103Q)mCFP cells, high-content imaging (AID 483;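 active = visual image review flags a hit and inhibition of aggregation exceeds 20%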;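 note: compound exposure lasted 3 days before fixation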;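 for nuclei count: percent of the per-plate median nuclei count of sample wells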). The following applies: exon1htt(103Q)mCFP cell line, aggregate imaging, at 2 µM; inhibition of aggregation: stronger effect = higher value; nuclei count: measured here: cell count, toxicity.
The nature of experiment [3]: inhibitors of E-selectin induction by TNFa, primary screen, imaging, HUVEC, immunofluorescence, MLSMR starter and 10KST1 sets (AID 487;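 active = visually confirmed hit in the image check and inhibition above 20%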;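 for inhibition: signal is fraction of cell area covered by stained E-selectin grains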;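 for nuclei count: 100% = median nuclei count of all wells on the same plate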). The following applies: HUVEC TNFalpha-induced E-selectin immunofluorescence imaging, at 2 µM; inhibition: stronger effect = higher value; nuclei count: measured here: cell number, toxicity.
Experiment [4] in a line: DUSP6 inhibitors restoring Erk phosphorylation by chemical complementation, primary imaging in DUSP6-transfected HeLa (AID 609;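 active = compounds giving at least 50% inhibition in the cell-based MKP-3 phosphatase rescue imaging test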;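 for inhibition: phospho-Erk level distribution per well compared with pooled transfected vehicle control wells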). The following applies: HeLa MKP-3 transfected, phospho-Erk imaging KS statistic, at 10 µM, cells stimulated with TPA for 15 min.
Experiment [5] deals with Dual specificity protein phosphatase 6 (Homo sapiens) (UniProt Q16828). The experiment is described as above. The following applies: HeLa MKP-3 transfected, phospho-Erk imaging KS statistic; at 10 µM; stronger effect = higher value; cells stimulated with TPA for 15 min.
In experiment [6] the target is Voltage-gated potassium channel subunit beta-2 (Rattus norvegicus) (UniProt P62483). The experiment is described as follows: KvBeta enzyme negative modulators, primary screen, biochemical, NADPH fluorescence (AID 622;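 active = fluorescence slope higher than the sample average by over 3 SD, cut at about -0.22 in these data, passing the limit was not always enough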;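 note: slope of raw intensity against log time taken from 70 to 1610 s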). Particulars: recombinant KvBeta, 4-cyanobenzaldehyde reduction, at 10 µM, stronger effect = higher value.
For experiment [7] the target is unchanged. The experiment in a line: KvBeta positive modulators, primary screen, biochemical, NADPH fluorescence (AID 623;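 active = NADPH fluorescence slope more negative than the mean of all samples by about 3 SD, 99.7% confidence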;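 note: fluorescence intensity change per second fitted from 20 to 320 s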). The following applies: Recombinant KvBeta, NADPH fluorescence decrease slope, 10 min; at 10 µM; stronger effect = lower value.
Experiment [8] addresses Alpha-2C adrenergic receptor (Homo sapiens) (UniProt P18825). The experiment in a line: modulators of alpha2C/GIRK thallium flux, primary screen, cell-based, HEK293 alpha2C/GIRK1/2 (AID 624;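 active = fluorescence slope after compound addition differing from the mean of all screened samples at 99.7% confidence, in either direction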;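 note: slope of fluorescence ratio to pre-addition baseline per second over 15 to 24 s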). The following applies: thallium flux BTC fluorescence, at 10 µM, actives lie on both sides.
Experiment [9] can be described thus: inhibitors of larval lipid processing in zebrafish, primary screen, whole organism, PED6 fluorescence, gall bladder and intestine (AID 686;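 active = a full or partial loss of lipid-probe fluorescence in the fish gall bladder, intestine or both, judged by eye; inactive = no fluorescence loss, or compound toxic to the fish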;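 note: larvae 5 to 7 days old with five fish per well; signal comes from phospholipase A2 cleavage of quenched PED6 carried via bile; overnight exposure to compound and PED6 before scoring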). Particulars: Zebrafish larvae PED6 lipid processing, fluorescence scoring; screened at 20 µM (by protocol).
The nature of experiment [10]: inhibitors of Chlamydomonas gravitaxis, primary screen, whole organism, Chlamydomonas reinhardtii, WT vs cilia-less mutant, absorbance, 96-well (AID 463189).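 Note: 0% = wild type cc124 cells in DMSO and 100% = ciliumless bld1 mutant cells.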 Particulars: OD600 absorbance, 2 days, at 10 µM, stronger effect = higher value.
Experiment [11] is described as follows: inhibitors of Sendai virus-induced IRF3 signaling, primary screen, TLR/RLR signaling modifier project, cell-based, Sendai virus stimulus, luciferase, 10K MLSCN set (AID 602276;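 active = inhibition at or above 50% at 10 µM; inactive = inhibition below 50%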;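 note: firefly luciferase from ISG56 promoter only with Renilla not read in this screen; 0% = Sendai virus plus DMSO and 100% = medium plus DMSO without virus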). The following applies: HEK293 RL24 IRF3 luciferase reporter, at 10 µM, stronger effect = higher value.
Experiment [12] is described as follows: inhibitors of poly I:C-induced TLR3 signaling, primary screen, cell-based, poly I:C stimulus, luciferase, 10K MLSCN set (AID 602277;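 active = inhibition of the reporter signal at or above 50%; inactive = inhibition below 50%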). The following applies: HEK293-TLR3 RL24 IRF3 luciferase reporter, at 10 µM, stronger effect = higher value. In general terms: A reporter such as luciferase makes a cellular process visible.
Setting [13] is: measured here: cell density z-score.
Setting [14] is: measured here: nuclear c-Myc green intensity z-score.
Where [15] appears, read: measured here: nuclear pErk red intensity z-score, stronger effect = higher value.

Several values for one entry are separate records, joined by “and”; a condition that tells them apart may be missing. Identical values can stand only once. Activity calls are given as the source filed them.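 Rule for the calls, unless noted: active = inhibition at or above 50% relative to wild type and mutant plate controls; inactive = inhibition below 50%.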

Chain of Alpha-2C adrenergic receptor (Homo sapiens) (P18825 whole entry, looked up): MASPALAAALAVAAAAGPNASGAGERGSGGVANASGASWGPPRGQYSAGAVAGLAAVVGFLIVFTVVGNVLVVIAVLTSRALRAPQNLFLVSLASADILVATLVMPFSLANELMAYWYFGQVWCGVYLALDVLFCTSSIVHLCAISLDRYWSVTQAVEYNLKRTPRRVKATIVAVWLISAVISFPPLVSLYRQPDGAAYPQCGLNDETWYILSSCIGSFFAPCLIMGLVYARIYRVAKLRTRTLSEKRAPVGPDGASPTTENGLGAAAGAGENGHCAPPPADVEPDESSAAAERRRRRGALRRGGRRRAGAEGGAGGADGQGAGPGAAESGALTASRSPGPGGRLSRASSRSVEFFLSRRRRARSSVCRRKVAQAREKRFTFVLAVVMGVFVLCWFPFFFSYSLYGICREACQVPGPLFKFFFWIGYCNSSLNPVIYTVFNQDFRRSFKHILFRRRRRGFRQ
Chain of Dual specificity protein phosphatase 6 (Homo sapiens) (Q16828 whole entry, looked up): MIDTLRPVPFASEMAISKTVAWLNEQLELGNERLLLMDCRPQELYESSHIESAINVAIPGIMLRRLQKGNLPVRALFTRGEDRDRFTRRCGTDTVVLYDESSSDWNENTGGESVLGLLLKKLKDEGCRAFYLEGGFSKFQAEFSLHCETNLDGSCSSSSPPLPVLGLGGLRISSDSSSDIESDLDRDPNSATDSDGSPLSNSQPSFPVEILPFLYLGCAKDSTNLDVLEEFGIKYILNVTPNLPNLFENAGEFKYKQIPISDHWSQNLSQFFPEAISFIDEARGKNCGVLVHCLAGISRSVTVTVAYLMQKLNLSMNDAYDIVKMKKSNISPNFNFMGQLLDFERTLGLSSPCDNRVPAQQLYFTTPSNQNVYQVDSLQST
Chain of Voltage-gated potassium channel subunit beta-2 (Rattus norvegicus) (P62483 whole entry, looked up): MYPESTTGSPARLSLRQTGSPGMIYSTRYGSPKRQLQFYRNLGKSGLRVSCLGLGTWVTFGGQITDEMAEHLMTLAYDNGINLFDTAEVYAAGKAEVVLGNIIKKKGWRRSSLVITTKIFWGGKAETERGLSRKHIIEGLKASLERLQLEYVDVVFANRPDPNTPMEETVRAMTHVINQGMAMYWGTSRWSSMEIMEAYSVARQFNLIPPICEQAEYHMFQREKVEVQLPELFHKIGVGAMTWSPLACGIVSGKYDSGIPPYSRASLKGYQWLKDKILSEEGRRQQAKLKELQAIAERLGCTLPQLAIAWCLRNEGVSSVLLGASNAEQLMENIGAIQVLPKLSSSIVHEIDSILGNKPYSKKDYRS

With `NCc1ccc(S(N)(=O)=O)cc1`, the cell count in experiment [1] was 705. The inhibition in experiment [1] is -2.8% (inactive); in [3] it was -71.2% (inactive); in experiment [5] it was 21.2% (inactive); in experiment [10] it was 1.96% (inactive); in experiment [11], 14% (inactive); in experiment [12] it was 32.7% (inactive). Besides, in experiment [2], the inhibition of aggregation was 26.6% (inactive). Also, the figures for the nuclei count in experiment [2] and in experiment [3] were 107% and 118%, respectively. For the same compound, the z-score in [4] (setting [13]) is 0.933; in [4] (setting [14]), -0.356; in experiment [4] (setting [15]) it was -0.92. Further, the fluorescence slope in [6] was -0.453 (inactive). For the same compound, the NADPH fluorescence slope in [7] is -9.2e-05 (inactive). The slope in [8] is 0.00484 (inactive). Further, the compound was called inactive in experiment [9].

For the compound `Cc1ccccc1C(OCCN(C)C)c1ccccc1` (stereo not given), the cell count in [1] amounted to 644. Also, the inhibition in experiment [1] was -4.5% (inactive); in experiment [3], -41.9% (inactive); in experiment [5] it was -0.828% (inactive); in experiment [10] it was 24.9% (inactive) and 29.3% (inactive); in [11], 22.3% (inactive); in experiment [12], 42.3% (inactive). The inhibition of aggregation in experiment [2] was -3% (inactive). Further, the nuclei count turned out to be 89% in experiment [2] and 103% in [3]. In addition, the z-score in experiment [4] (setting [13]) is -0.367; in experiment [4] (setting [14]), -1.7; in experiment [4] (setting [15]), 0.158. For the same compound, the fluorescence slope in experiment [6] was -0.48 (inactive). For the same compound, the NADPH fluorescence slope in [7] is -2.2e-05 (inactive). Further, the slope in experiment [8] is 0.00302 (inactive). The outcome in experiment [9] was inactive.

Consider `Cc1cc(-c2ccccc2)nnc1NCCN1CCOCC1`, for which, in [1], the cell count came out at 674. Moreover, the inhibition in [1] is 5.8% (inactive); in [3], -64.4% (inactive); in [5] it was 25.7% (inactive); in experiment [10], 15.7% (inactive); in experiment [11], 13.3% (inactive); in [12] it was 33.7% (inactive). In experiment [2], the inhibition of aggregation was -29.4% (inactive). Also, the nuclei count in experiment [2] was found to be 99.9%; in [3] it was 119%. Moreover, the z-score in experiment [4] (setting [13]) came out at 0.561; in [4] (setting [14]), 0.88; in [4] (setting [15]), 0.22. Also, the fluorescence slope in [6] is -0.472 (inactive). For the same compound, in experiment [7], the NADPH fluorescence slope is -2e-05 (inactive). Moreover, the slope in [8] is 0.00515 (inactive). The call in experiment [9] was inactive.

In the case of `CC[N+](C)(CC)CCOC(=O)C(O)(c1ccccc1)C1CCCCC1` (stereo not given), the cell count in experiment [1] was found to be 475. The inhibition in experiment [1] was -3.8% (inactive); in experiment [3] it was -15.1% (inactive); in experiment [5] it was -4.44% (inactive); in [10], -14% (inactive); in experiment [11], 2.1% (inactive); in [12] it was 24.6% (inactive). The inhibition of aggregation in experiment [2] was 7.2% (inactive). Moreover, the nuclei count amounted to 95.4% in [2] and 111% in experiment [3]. The results for the z-score in experiment [4] (setting [13]), in [4] (setting [14]) and in experiment [4] (setting [15]) were -1.3, -0.403 and 0.0665, respectively. Moreover, in experiment [6], the fluorescence slope was -0.515 (inactive). In addition, in experiment [7], the NADPH fluorescence slope is -2.6e-05 (inactive). For the same compound, in [8], the slope was 0.00498 (inactive). The outcome in [9] was inactive.

Take `Cn1c2c(c(=O)n(C)c1=O)C(NC(=O)C(C)(C)C)(C(F)(F)F)C(=O)N2` (stereo not given): the cell count in [1] was 538. Moreover, the inhibition in experiment [1] was -3.9% (inactive); in experiment [3], -105% (inactive); in experiment [5], 5.26% (inactive); in experiment [10], 17.2% (inactive); in [11], 14.7% (inactive); in experiment [12] it was 16.6% (inactive). In [2], the inhibition of aggregation was 0.9% (inactive). Also, the nuclei count was found to be 103% in [2] and 131% in experiment [3]. Also, the z-score in experiment [4] (setting [13]) was -0.683; in experiment [4] (setting [14]) it was -0.488; in [4] (setting [15]), -0.945. The fluorescence slope in experiment [6] was -0.51 (inactive). In [7], the NADPH fluorescence slope is -6.1e-05 (inactive). In addition, the slope in [8] is 0.00635 (inactive). For the same compound, the result in experiment [9] was inactive.

In general, inhibition refers to the relative decrease from the control value, in per cent.
